Records with an inconclusive call do not appear. The source made the active and inactive calls.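 The calls were made as follows, unless noted: active = normalized viability below 100% at a tested concentration; inactive = the rest.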
Assays:
[1] = growth inhibition of DIPG glioma cells, dose response, cell-based, SU-DIPG-XVII, MIPE5.0, CellTiter-Glo, qHTS (AID 1347060; cut-off not given, nearly all actives have AC50 up to about 26 µM;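 also: cells exposed to compound for 48 hours before viability readout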); details: SU-DIPG-XVII viability, CellTiter-Glo ATP luminescence
[2] = growth inhibition of DIPG glioma cells, dose response, cell-based, SU-DIPG-XIII, MIPE4.0, CellTiter-Glo, qHTS (AID 1347061; cut-off not given, nearly all actives have AC50 up to about 37 µM;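 also: cells exposed to compound for 48 hours before readout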); details: SU-DIPG-XIII viability, CellTiter-Glo ATP luminescence
[3] = growth inhibition of DIPG glioma cells, dose response, cell-based, JHH-DIPG-1, MIPE4.0, CellTiter-Glo, qHTS (AID 1347062; cut-off not given, nearly all actives have AC50 up to about 27 µM;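 also: cells exposed to compound for two days before readout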); details: JHH-DIPG-1 viability, CellTiter-Glo ATP luminescence
[4] = growth inhibition of DIPG glioma cells, dose response, cell-based, SU-DIPG-IV, MIPE4.0, CellTiter-Glo, qHTS (AID 1347063; cut-off not given, nearly all actives have AC50 up to about 30 µM;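 also: compound exposure lasted 48 hours before the viability readout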); details: SU-DIPG-IV viability, CellTiter-Glo ATP luminescence
[5] = growth inhibition of DIPG glioma cells, dose response, cell-based, SU-DIPG-XIII, MIPE5.0, CellTiter-Glo, qHTS (AID 1347064; cut-off not given, nearly all actives have AC50 up to about 23 µM;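 also: cells exposed to compound for 48 hours before the viability read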); details: SU-DIPG-XIII viability, CellTiter-Glo ATP luminescence
[6] = viability loss in pontine glioma line – cell-based, SU-DIPG-XXV, MIPE5.0, CellTiter-Glo, qHTS, dose response (AID 1347065; cut-off not given, nearly all actives have AC50 up to about 26 µM;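 also: cells exposed to compound for 48 hours before ATP readout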); details: CellTiter-Glo ATP luminescence
[7] = SU-DIPG-VI glioma cell viability, MIPE4.0 library, CellTiter-Glo luminescence, qHTS (AID 1347066; cut-off not given, nearly all actives have AC50 up to about 30 µM;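 also: cells exposed to compound for 48 hours before readout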); details: CellTiter-Glo ATP luminescence
[8] = JHH-DIPG-1 glioma cell viability, MIPE5.0 library, CellTiter-Glo luminescence, qHTS (AID 1347067; cut-off not given, nearly all actives have AC50 up to about 26 µM;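 also: cells exposed to compound for 48 hours before readout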); details: JHH-DIPG-1 glioma viability, CellTiter-Glo ATP luminescence
[9] = modifiers of HSF1 nuclear foci, imaging, Selleck Cancer Library (AID 1347162; in the data active = plate-normalised HSF1 focus index below about 0.46); details: human cells, at 10 µM; SSMD: measured here: HSF1 foci SSMD mean; cell count: measured here: cell number; plate-normalised HSF1 focus index: stronger effect = lower value
[10] = ovarian cancer cell viability with rucaparib, profiling panel, oncology-focused library, rucaparib conditional (AID 1508598); details: patient-derived ovarian cancer cells, CellTiter-Glo viability, 144 h, stronger effect = lower value
[11] = LFS_MB_P medulloblastoma growth inhibition, cell-based, chromothripsis tumors, cisplatin or BGB combos (AID 1671449; in the data active = inhibition above about 80%;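 also: cells exposed for 96 hours; 0% = vehicle DMSO and 100% = killing by high DMSO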); details: LFS_MB_P medulloblastoma cells
[12] = HDN33 neuroblastoma growth inhibition, cell-based, chromothripsis tumors, cisplatin or BGB combos (AID 1671450; in the data active = inhibition above about 80%;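 also: cells exposed to compound for four days; 0% = vehicle DMSO and 100% = cell killing by high DMSO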); details: HDN33 neuroblastoma cells, stronger effect = higher value
[13] = ICB984 medulloblastoma cell growth inhibition, synergistic combos for chromothripsis tumors, cisplatin or BGB combos (AID 1671451; call rule not given here;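 also: cells exposed for 96 hours before readout; 0% = vehicle DMSO and 100% = killing by high DMSO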); details: ICB984 medulloblastoma cells, drug combinations, stronger effect = higher value
[14] = HTB85 osteosarcoma cell growth inhibition, synergistic combos for chromothripsis tumors, BGB or cisplatin IC20 combos (AID 1671453; in the data active = inhibition above about 80%;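 also: cells exposed for 96 hours before readout; 0% = vehicle DMSO and 100% = high DMSO killing control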); details: HTB85 osteosarcoma cells, drug combinations, stronger effect = higher value
[15] = MDA-MB-436 breast carcinoma cell growth inhibition, synergistic combos for chromothripsis tumors, BGB or cisplatin combos (AID 1671458; call rule not given here;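 also: cells exposed for 96 hours; 0% = vehicle DMSO and 100% = killing by high DMSO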); details: MDA-MB-436 breast carcinoma growth inhibition, drug combinations, stronger effect = higher value
[16] = growth inhibition of BT084 medulloblastoma cells, cell-based, ICGC_MB145, cisplatin and BGB IC40 combos (AID 1671461; in the data active = inhibition above about 80%;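 also: cells exposed to drugs for 96 hours; 0% = vehicle DMSO and 100% = high DMSO full killing control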); details: drug combinations, stronger effect = higher value
[17] = growth inhibition of RCMB18 medulloblastoma cells, cell-based, cisplatin and BGB IC40 combos (AID 1671462; in the data active = inhibition above about 80%;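 also: cells exposed to compound for four days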); details: stronger effect = higher value
[18] = SU-DIPG-XXV glioma cell viability, MIPE5.0 library, qHTS (AID 1347068; cut-off not given, nearly all actives have IC50 up to about 30 µM;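 also: cells exposed to compound for 48 hours before viability readout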)

O=C(/C=C/c1cccc(S(=O)(=O)Nc2ccccc2)c1)NO
AC50 [1]: 2.09 µM (active) | AC50 [2]: 15.2 µM (active) | AC50 [3]: 7.62 µM (active) | AC50 [4]: 3.4 µM (active) | AC50 [5]: 0.661 µM (active) | AC50 [6]: 0.742 µM (active) | AC50 [7]: 3.82 µM (active) | AC50 [8]: 0.742 µM (active) | SSMD [9]: -3.23 | cell count [9]: 7740 | plate-normalised HSF1 focus index [9]: 0.885 (inactive) | viability ([10]; at 0.000305 µM, OCI-C5x cells, with rucaparib 10 µM, 100% = cells with rucaparib alone): 104% (inactive) | viability ([10]; at 0.000305 µM, OCI-C5x cells, without rucaparib): 114% (inactive) | viability ([10]; at 0.000305 µM, OCI-P5x cells, with rucaparib 20 µM, 100% = cells with rucaparib alone): 106% (inactive) | viability ([10]; at 0.000305 µM, OCI-P5x cells, without rucaparib): 94% (active) | viability ([10]; at 0.00122 µM, OCI-C5x cells, with rucaparib 10 µM, 100% = cells with rucaparib alone): 98.8% (active) | viability ([10]; at 0.00122 µM, OCI-C5x cells, without rucaparib): 117% (inactive) | viability ([10]; at 0.00122 µM, OCI-P5x cells, with rucaparib 20 µM, 100% = cells with rucaparib alone): 113% (inactive) | viability ([10]; at 0.00122 µM, OCI-P5x cells, without rucaparib): 100% (inactive) | viability ([10]; at 0.00488 µM, OCI-C5x cells, with rucaparib 10 µM, 100% = cells with rucaparib alone): 114% (inactive) | viability ([10]; at 0.00488 µM, OCI-C5x cells, without rucaparib): 117% (inactive) | viability ([10]; at 0.00488 µM, OCI-P5x cells, with rucaparib 20 µM, 100% = cells with rucaparib alone): 101% (inactive) | viability ([10]; at 0.00488 µM, OCI-P5x cells, without rucaparib): 95% (active) | viability ([10]; at 0.0195 µM, OCI-C5x cells, with rucaparib 10 µM, 100% = cells with rucaparib alone): 104% (inactive) | viability ([10]; at 0.0195 µM, OCI-C5x cells, without rucaparib): 119% (inactive) | viability ([10]; at 0.0195 µM, OCI-P5x cells, with rucaparib 20 µM, 100% = cells with rucaparib alone): 90.8% (active) | viability ([10]; at 0.0195 µM, OCI-P5x cells, without rucaparib): 88.4% (active) | viability ([10]; at 0.0781 µM, OCI-C5x cells, with rucaparib 10 µM, 100% = cells with rucaparib alone): 97.6% (active) | viability ([10]; at 0.0781 µM, OCI-C5x cells, without rucaparib): 112% (inactive) | viability ([10]; at 0.0781 µM, OCI-P5x cells, with rucaparib 20 µM, 100% = cells with rucaparib alone): 77.4% (active) | viability ([10]; at 0.0781 µM, OCI-P5x cells, without rucaparib): 75.3% (active) | viability ([10]; at 0.313 µM, OCI-C5x cells, with rucaparib 10 µM, 100% = cells with rucaparib alone): 77% (active) | viability ([10]; at 0.313 µM, OCI-C5x cells, without rucaparib): 75.9% (active) | viability ([10]; at 0.313 µM, OCI-P5x cells, with rucaparib 20 µM, 100% = cells with rucaparib alone): 43.7% (active) | viability ([10]; at 0.313 µM, OCI-P5x cells, without rucaparib): 63.5% (active) | viability ([10]; at 1.25 µM, OCI-C5x cells, with rucaparib 10 µM, 100% = cells with rucaparib alone): 12.7% (active) | viability ([10]; at 1.25 µM, OCI-C5x cells, without rucaparib): 12.1% (active) | viability ([10]; at 1.25 µM, OCI-P5x cells, with rucaparib 20 µM, 100% = cells with rucaparib alone): 17.8% (active) | viability ([10]; at 1.25 µM, OCI-P5x cells, without rucaparib): 35.8% (active) | viability ([10]; at 5 µM, OCI-C5x cells, with rucaparib 10 µM, 100% = cells with rucaparib alone): 5.06% (active) | viability ([10]; at 5 µM, OCI-C5x cells, without rucaparib): 5.35% (active) | viability ([10]; at 5 µM, OCI-P5x cells, with rucaparib 20 µM, 100% = cells with rucaparib alone): 2.89% (active) | viability ([10]; at 5 µM, OCI-P5x cells, without rucaparib): 3.18% (active) | inhibition ([11]; at 0.5 µM, stronger effect = higher value): 40.5% (inactive) | inhibition ([11]; measured here: combination with BGB IC20, at 0.005 µM): -0.936% | inhibition ([11]; measured here: combination with BGB IC40, at 0.005 µM): -11.3% | inhibition ([11]; measured here: combination with BGB IC40, at 0.05 µM): -18.3% | inhibition ([11]; measured here: combination with cisplatin, at 0.5 µM, stronger effect = higher value): 101% | inhibition ([11]; measured here: combination with cisplatin, at 5 µM, stronger effect = higher value): 112% | inhibition ([12]; BGB combo, at 5 µM): 99.6% | inhibition ([12]; at 0.5 µM): 28.3% (inactive) | inhibition ([12]; cisplatin combo, at 5 µM): 99.8% | inhibition ([12]; measured here: with BGB IC20 combination, at 0.5 µM): 17.9% | inhibition ([12]; measured here: with cisplatin IC20 combination, at 0.5 µM): 21.7% | inhibition ([12]; single agent, at 5 µM): 99.8% | inhibition ([13]; BGB IC20 combo, at 0.005 µM): 18.9% | inhibition ([13]; BGB IC40 combo, at 0.005 µM): 36.1% | inhibition ([13]; BGB IC40 combo, at 0.05 µM): 94.9% | inhibition ([13]; at 0.5 µM): -22.2% (inactive) | inhibition ([13]; cisplatin combo, at 0.05 µM): 94.8% | inhibition ([13]; cisplatin combo, at 0.5 µM): -34.3% | inhibition ([13]; cisplatin combo, at 5 µM): -34.9% | inhibition ([13]; measured here: 5 uM single agent, at 5 µM): -35.3% | inhibition ([14]; at 0.5 µM): 34.5% (inactive) | inhibition ([14]; measured here: with BGB IC20, at 0.5 µM): 8.9% | inhibition ([14]; measured here: with BGB IC20, at 5 µM): 99.2% | inhibition ([14]; measured here: with cisplatin IC20, at 0.5 µM): 49.8% | inhibition ([14]; measured here: with cisplatin IC20, at 5 µM): 99.8% | inhibition ([14]; single agent, at 5 µM): 99.7% | inhibition ([15]; at 0.5 µM): 33.7% (inactive) | inhibition ([15]; measured here: BGB combination, at 0.5 µM): 25.2% | inhibition ([15]; measured here: BGB combination, at 5 µM): 62% | inhibition ([15]; measured here: cisplatin combination, at 0.5 µM): 26.3% | inhibition ([15]; measured here: cisplatin combination, at 5 µM): 66.1% | inhibition ([16]; at 0.5 µM): 38.7% (inactive) | inhibition ([16]; cisplatin combination, at 0.5 µM): 58.9% | inhibition ([16]; cisplatin combination, at 5 µM): 102% | inhibition ([16]; measured here: BGB IC40 combination 0.05 uM, at 0.05 µM): 14.1% | inhibition ([16]; single agent, at 5 µM): 108% | inhibition ([17]; at 0.5 µM): 32.4% (inactive) | inhibition ([17]; cisplatin combo, at 5 µM): 91.3% | inhibition ([17]; measured here: BGB IC40 combination, at 0.05 µM): -15.7% | inhibition ([17]; measured here: combination with cisplatin, at 0.5 µM): 51.1% | inhibition ([17]; single agent, at 5 µM): 92.7%

NC(=O)Nc1cc(-c2ccc(CN3CCOCC3)cc2)sc1C(N)=O
AC50 [1]: 1.32 µM (active) | AC50 [2]: 18.7 µM (active) | AC50 [3]: 20.9 µM (active) | AC50 [4]: 16.6 µM (active) | AC50 [5]: 13.2 µM (active) | AC50 [6]: 0.934 µM (active) | AC50 [8]: 5.25 µM (active) | IC50 [18]: 2.95 µM (active)

From PubChem BioAssay
